According to PubChem BioAssay (Tox21):
Inconclusive results are not listed. Entries that show only a call come without a potency. Active and inactive are the calls of the source. Calls follow the shape of the dose curve; as a rule, active = well fitted inhibition curve with a large enough effect in the repeat runs; inconclusive = weak or mixed curves; inactive = no such curve, though single readings can be large or run the other way.

Target: Cytochrome P450 2D6 (Homo sapiens) (UniProt P10635)
Assay: Cytochrome P450 Family 2 Subfamily D Member 6 (CYP2D6) small molecule antagonists: luciferase reporter qHTS assay (AID 1671196); also: nearly all actives have a fitted effect of over 50% in size
Conditions: P450-Glo CYP2D6 enzyme assay, luciferin luminescence, 1 h; series mostly up to 115 µM
Text: U.S. Tox21 Program National Center for Advancing Translational Sciences [NCATS] U.S. Environmental Protection Agency [EPA] National Institutes of Environmental Health Sciences [NIEHS] National Toxicology Program [NTP] U.S. Food and Drug Administration [FDA] Tox21 Assay Overview: Cytochrome P450 (CYP) enzymes are membrane-bound hemeproteins that play a key role in metabolism of drugs and xenobiotics. Evaluation of the effect of chemicals on CYP isozymes is useful to minimize the adverse drug reactions and toxicities in drug development process. Tox21 chemicals were tested for their effect on CYP enzyme activities by using P450-Glo (TM) screening systems (Promega Corporation, Madison, WI). These systems provide a luminescent method containing proluciferin substrates and are converted to luciferin products by CYP isozymes. The luciferin products formed are detected with a luciferin detection reagent, and the amount of light produced is proportional to CYP activity. P450-Glo (TM) CYP2D6 screening system (Catalog. No. V9890) was used to detect the compounds that interfere in CYP2D6 activity.
Tox21 Assay Protocol Summary: Two ul of enzyme-substrate mix was dispensed into medium binding white/solid 1536-well plates (Greiner Bio-One North America Inc., Monroe, NC) using a BioRaptr Flying Reagent Dispenser (FRD, Beckman Coulter, Brea, CA). […] The assay plates were incubated at room temperature for 10 min. Then 2 ul of NADPH regeneration solution was added to each well of the assay plates using an FRD and incubated at room temperature for 1 h. The reaction was stopped by adding 4 ul of detection reagent using an FRD and after 20 min incubation at room temperature the luminescence signal was measured using a ViewLux plate reader (Perkin Elmer, Shelton, CT). Data were expressed as relative luminescence units.
Potency is read from the fitted curve at half-maximal effect.

Sequence of Cytochrome P450 2D6 (Homo sapiens) (P10635 whole entry, looked up): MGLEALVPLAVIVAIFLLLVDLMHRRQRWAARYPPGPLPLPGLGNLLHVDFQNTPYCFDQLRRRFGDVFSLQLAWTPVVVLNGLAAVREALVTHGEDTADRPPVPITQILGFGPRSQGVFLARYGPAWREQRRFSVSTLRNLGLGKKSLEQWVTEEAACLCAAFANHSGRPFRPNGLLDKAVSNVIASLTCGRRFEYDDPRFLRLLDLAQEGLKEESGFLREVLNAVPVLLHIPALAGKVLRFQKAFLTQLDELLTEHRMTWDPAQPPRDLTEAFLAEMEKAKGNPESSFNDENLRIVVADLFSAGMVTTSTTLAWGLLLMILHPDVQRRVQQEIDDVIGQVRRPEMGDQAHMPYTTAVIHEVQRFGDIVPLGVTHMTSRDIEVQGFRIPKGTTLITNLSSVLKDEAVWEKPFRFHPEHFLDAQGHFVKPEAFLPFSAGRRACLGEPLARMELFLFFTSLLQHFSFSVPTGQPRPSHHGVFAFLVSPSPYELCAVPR

Row | Compound | Potency
1 | O=C(O)CC(=O)C(=O)O | inactive
2 | Cc1cccc(C)c1NC(=O)CN(CC(=O)O)CC(=O)O | inactive
3 | C[C@@H]1C[C@H]2[C@@H]3CCC4=CC(=O)C=C[C@]4(C)[C@@]3(F)[C@@H](O)C[C@]2(C)[C@@]1(O)C(=O)COC(=O)c1ccncc1 | 11 µM (active)
4 | CCn1cc(C(=O)O)c(=O)c2cnc(N3CCNCC3)nc21 | inactive
5 | COC(C)(C)CCO | inactive
6 | O=C(CS)Nc1ccccc1 | inactive
7 | N=c1ccn2c(n1)O[C@H]1[C@H](O)[C@@H](CO)O[C@H]12 | inactive
8 | CC(=O)NO | inactive
9 | Nc1c(CC(=O)O)cccc1C(=O)c1ccc(Br)cc1 | inactive
10 | CN(C)CCN(Cc1ccsc1)c1ccccn1 | 3.89 µM (active)
11 | CCCCCCCCCCCCCCOS(=O)(=O)O | inactive
12 | COc1ccc(C)cc1[N+](=O)[O-] | inactive
13 | C[Si](C)(CCCN)O[Si](C)(C)CCCN | 22.4 µM (active)
14 | CC/C=C\CCOC(=O)CC | inactive
15 | Nc1cccc([N+](=O)[O-])c1 | inactive
16 | CCCCC(CC)COC(=O)CCCCCCCCC(=O)OCC(CC)CCCC (stereo not given) | inactive
17 | COc1cc2c(cc1OC)C(C(C(=O)N(CCc1ccc(OC)c(OC)c1OC)CCc1ccc(OC)c(OC)c1OC)c1ccccc1)=NCC2 (stereo not given) | 5.49 µM (active)
18 | CCCCCCCCCCCCCCCCCCOS(=O)(=O)O | inactive
19 | CC(C)CC(=O)C1C(=O)c2ccccc2C1=O | inactive
20 | CCOc1ccc(N)c([N+](=O)[O-])c1 | 71 µM (active)

Row | Compound | Potency
21 | O=C(OCCCCCCOC(=O)c1ccccc1)c1ccccc1 | inactive
22 | C=C(C)C(=O)OCC | inactive
23 | CCCCc1ncc(/C=C(\Cc2cccs2)C(=O)O)n1Cc1ccc(C(=O)O)cc1 | inactive
24 | C=CC(=O)OCCOCCOC(=O)C=C | inactive
25 | COc1cc(Cl)c(OC)cc1N | 63.3 µM (active)
26 | CCOc1ccc(N=Nc2ccc(/C=C/c3ccc(N=Nc4ccc(OCC)cc4)cc3S(=O)(=O)O)c(S(=O)(=O)O)c2)cc1 | inactive
27 | CCc1cc(C2=C(C(=O)O)N(c3ccccc3C(F)(F)F)S(=O)(=O)c3ccccc32)cc2c1OCO2 | inactive
28 | CCN(CC)CCNC(=O)c1cc(Br)c(N)cc1OC | 4.9 µM (active)
29 | CC(C)(C)Cl | inactive
30 | CCN(CC)c1ccc(C(=C2C=CC(=[N+](CC)CC)C=C2)c2cc(S(=O)(=O)O)ccc2S(=O)(=O)[O-])cc1 | 13.8 µM (active)
31 | CCOC(=O)C(F)(F)F | 35.6 µM (active)
32 | CNC(=O)CN(CCN(CCN(CC(=O)[O-])CC(=O)NC)CC(=O)[O-])CC(=O)[O-].O.[Gd+3] | inactive
33 | c1ccc(CNCCNCc2ccccc2)cc1 | 0.776 µM (active)
34 | O=C(Nc1ccc(S(=O)(=O)N2CCOCC2)cc1)c1cc(Cl)ccc1NS(=O)(=O)c1ccc(Cl)s1 | inactive
35 | COC(C)OC | inactive
36 | C#C[C@]1(O)CC[C@H]2[C@@H]3CCc4cc(OC5CCCC5)ccc4[C@H]3CC[C@@]21C | inactive
37 | CCN(CC)CCOC(=O)C(Cc1cccc2ccccc12)CC1CCCO1 (stereo not given) | 2.75 µM (active)
38 | CCO[C@H](Cc1ccc(OCCc2ccc(OS(C)(=O)=O)cc2)cc1)C(=O)O | inactive
39 | C#Cc1cccc(Nc2ncnc3cc(OCCOC)c(OCCOC)cc23)c1 | inactive
40 | Cc1ccc(C(C)OC(=O)C2(C)CCC(C(=O)O)C2(C)C)cc1 (stereo not given) | inactive
